Screening results from PubChem.
LASV entry inh – blocks Lassa virus binding to or entry into cells | actives 1.2% (n = 300,000) | AID 540256 | Potency, µM (highest dose often 37.9 µM), inactives show top-dose activity change, negative = inhibition, usual class: inhibitors | Lassa virus pseudotype entry inhibition, cell reporter; calls by dose curve; tested in HEK293 cells; note: nearly all actives have a fitted effect of over 50% in size
Marburg entry inh – inhibitors of Marburg virus binding or cell entry; Marburg virus pseudotyped entry inhibition, cell reporter; Potency, µM (series often up to 37.8 µM), for inactives: top-dose activity change, negative = inhibition, hits mostly inhibitors; actives 1.8% (n = 300,000); AID 540276; calls by dose curve; tested in HEK293 cells
AmpC no deterg – blocks E. coli AmpC beta-lactamase in detergent-free assay; P00811; AmpC nitrocefin hydrolysis, absorbance 480 nm, 0.0001% Triton; Potency, µM (titrated, usually from 57.1 µM), for inactives: top-dose activity change, negative = inhibition, actives largely listed as inhibitors; actives 0.52% (n = 330,000); AID 485341;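 note: plate controls were no compound for no effect and no enzyme for full effect; nearly all actives have a fitted effect of over 20% in size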
Target sequence (P00811 whole entry, looked up): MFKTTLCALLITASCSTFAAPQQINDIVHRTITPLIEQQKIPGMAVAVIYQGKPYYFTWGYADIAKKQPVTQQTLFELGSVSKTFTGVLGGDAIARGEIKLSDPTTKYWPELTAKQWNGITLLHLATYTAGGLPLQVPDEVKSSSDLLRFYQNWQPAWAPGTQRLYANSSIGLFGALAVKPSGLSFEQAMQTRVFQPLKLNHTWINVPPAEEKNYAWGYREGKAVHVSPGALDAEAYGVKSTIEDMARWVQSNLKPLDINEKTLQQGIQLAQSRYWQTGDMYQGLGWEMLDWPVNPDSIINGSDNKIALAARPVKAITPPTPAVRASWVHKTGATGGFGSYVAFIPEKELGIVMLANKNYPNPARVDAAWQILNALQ
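AmpC (5.3 nM in the dispensed reagent) in 20 mM phosphate pH 7.0 with 0.01% (detergent screen) or 0.0001% Triton X-100 was preincubated with compounds for 15 min at room temperature. Nitrocefin was then added from an 800 uM solution, and hydrolysis was followed at 480 nm.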
AmpC inh detg – blocks E. coli AmpC beta-lactamase in detergent assay | Potency, µM (series often up to 114 µM), without a hit: at the top dose activity change, negative = inhibition, actives largely listed as inhibitors | AmpC hydrolysis of nitrocefin, absorbance 480 nm, 0.01% Triton | actives 0.041% (n = 370,000) | P00811;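 note: 0% = no-compound wells and -100% = no-enzyme wells; nearly all actives have a fitted effect of over 25% in size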
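AmpC (5.3 nM in the dispensed reagent) in 20 mM phosphate pH 7.0 with 0.01% (detergent screen) or 0.0001% Triton X-100 was preincubated with compounds for 15 min at room temperature. Nitrocefin was then added from an 800 uM solution, and hydrolysis was followed at 480 nm.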
AMA1-RON2 inh – AMA1-RON2 (P. falciparum) interaction inhibition | AlphaScreen AMA1-biotinylated RON2 peptide binding | Potency, µM (titrated, usually from 58.2 µM), without a hit: top-dose activity change, negative = inhibition, actives largely listed as inhibitors | actives 0.2% (n = 360,000);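 note: 0% = vehicle wells and -100% = peptide control; nearly all actives have a fitted effect of over 45% in size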
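AMA1 (3D7) with his tag at 25 nM final met compounds first, then biotinylated RON2 peptide at 25 nM; detection used donor plus acceptor beads, 10 µg/mL apiece, read by AlphaScreen after 30 min at room temperature.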
An asterisk follows results filed as active; ? = inconclusive; / = no result given; [ ] = remark or other dose. An excerpt weighted towards active compounds, which were near 2.3% of everything screened. Unless noted, calls come from the whole dose curve; as a rule, active = well fitted curve in the direction sought with a large enough effect; inconclusive = small, poorly fitted or top-dose-only effect, or another doubt; inactive = no such curve, though single readings can be large; an effect the other way counts as inactive or inconclusive. Unless noted, % is set by controls: 0 for no effect and ±100 for the full control effect; potency is the fitted concentration of half-maximal effect.

SMILES	LASV entry inh	Marburg entry inh	AmpC no deterg	AmpC inh detg	AMA1-RON2 inh
Cn1ccc2c(N3CCCCCCC3)cc3c(c21)C1CCC3O1 (configuration not stated)	/	/	/	/	25µM*
O=C(c1cc([N+](=O)[O-])cc([N+](=O)[O-])c1)N1CCCc2ccccc21	12%	10µM*	-27%	-1%	11%
CCCNC(=S)NC1CC2CCC(C1)N2Cc1ccccc1 (configuration not stated)	-14%	?	-27%	-13%	-1%
COc1cccc(/C=C2\SC(=O)N(CCC(=O)NNC(=O)c3cccc(Cl)c3)C2=O)c1	1.6µM*	-18%	-12%	-9%	45%
CC(C)NC(=O)C1CCN(C(=O)c2cc3sccc3n2Cc2ccc(Cl)cc2)CC1	/	?	/	12%	/
CN(Cc1ccccc1)c1nc2c(c(=O)n(C)c(=O)n2C)n1CCCc1ccccc1	13µM*	?	126%	-2%	-11%
c1cc2c(cc1C1CCCN1)OCCCO2 (configuration not stated)	-15%	0%[46.1 µM]	0.22µM*	-2%	0%
CCOC(=O)c1cc2c(=O)n3ccccc3nc2n(CCCOC)c1=NC(=O)c1c(-c2ccccc2Cl)noc1C	-5%[46.1 µM]	-1%[46.1 µM]	/	-5%	/
C=CCNc1nc(Cl)nc(Nc2cc(Cl)ccc2OC)n1	3%	13µM*	-14%	-11%	-8%
C#CCNC(=O)[C@H]1C=C(OC)C(=O)C[C@H](c2ccccc2)[C@H]1C	/	8%[14.2 µM]	/	/	/
Cc1cc(=O)oc2c1ccc1oc(/C(=N/O)c3ccccc3)c(C)c12	?	?	-26%	-9%	-21%
Cc1cc(O)c2c(c1O)C(=O)[C@]13C(=C2O)C(=O)[C@@H]2[C@@H](O)[C@H]1[C@@H]1[C@H](O)[C@H]3C(=O)C3=C(O)c4c(O)cc(C)c(O)c4C(=O)[C@]312	/	/	28µM*	/	-42%
Cc1ccc(C)c(CN2CCC(CNC(=O)C(CC(C)C)N3Cc4ccccc4C3=O)CC2)c1 (configuration not stated)	-27%[46.1 µM]	/	/	11%	/
COc1cc(/C=C(\C#N)C(=O)Nc2ccc(C)cc2)ccc1OCc1cc(=O)n2nc(C)sc2n1	6%[46.1 µM]	-4%[46.1 µM]	/	0%	/
COC(=O)CC=C1c2ccccc2[C@@H](NC(=O)OC)[C@@H]1C	/	20%[14.2 µM]	/	/	/
CSc1cccc(NC(=S)N(CCCN2CCCC2)Cc2cccn2Cc2ccc(Cl)cc2)c1	2.8µM*	6.3µM*	68%	7%	?
COc1ccc(CCNC(=O)C(C)n2nc(C)c3sc4ccccc4c3c2=O)c(OC)c1 (configuration not stated)	-19%[46.1 µM]	?	/	6%	/
CCOC(=O)N1CCc2c(sc3c2c(=O)n(Cc2ccccc2)c(=O)n3CC(=O)Nc2ccc(F)cc2)C1	9%[46.1 µM]	?	/	10%	/
C[C@@H]1CC[C@H]2C(=O)N(Cc3cccc([N+](=O)[O-])c3)C[C@H](O)CN2[C@@H]1c1cccc(Br)c1	7%[14.3 µM]	-10%[14.2 µM]	/	/	/
Cc1nc(SCCC(=O)O)c2cc(-c3ccccc3)sc2n1	?	4µM*	-13%	4%	-28%
CCCCC(CC)CNC(=O)c1ccc2c(=O)n(CCOC)c(=O)[nH]c2c1 (configuration not stated)	?	2.8µM*	/	-7%	/
COC(=O)CC=C[C@@H](C)[C@@H](C=NO[C@H](C)c1cn([C@H](CO)Cc2ccccc2)nn1)NS(=O)(=O)c1ccc(C)cc1	?	22%[14.2 µM]	/	/	/
Cc1cc(C)c(S(=O)(=O)NCCCn2ccnc2)cc1C	?	3.5µM*	-11%	-13%	?
CC(N)Cc1c[nH]c2ccc(OCc3cccs3)cc12 (configuration not stated)	7%	21µM*	/	/	-18%
COc1ccc(C(=O)Nc2nnc(-c3cccs3)s2)cc1	?	3.2µM*	-10%	-2%	12%
C[C@@H]1C=C[C@](Cc2ccccc2)(C(=O)NCCc2c[nH]c3ccccc23)N1C(=O)c1ccccc1	8.2µM*	?	-4%	-18%	-15%
C=C1C(=O)OC2C1CCC(C)C1C=CC(=O)C12C (configuration not stated)	?	11µM*	/	/	8%
CCCC(=O)N/C(N)=N/c1nc(C)c2cc(C)ccc2n1	?	-18%[46.1 µM]	-38%	2%	4%
C[C@H]1C[C@@H](C)O[C@@]2(C1)C(=O)N(Cc1ccccc1C(F)(F)F)c1ccccc12	/	-15%[14.2 µM]	/	/	/
CC(=O)c1c(C)[nH]c(C(=O)Nc2ccc(C)cn2)c1C	2.1µM*	2µM*	-34%	?	8%
